# Source: PubChem BioAssay (Tox21)
# Records with an inconclusive call do not appear. Entries that show only a call come without a potency. Activity calls are given as the source filed them. Unless noted, the call rests on the fitted dose curve.
# How the values were obtained:
# [1] = target: Gonadotropin-releasing hormone receptor (Homo sapiens) (UniProt P30968); experiment: Human gonadotropin-releasing hormone receptor (GnRHR) small molecule agonists, calcium flux assay in GnRHR-HEK293 cells (AID 1920063); further: nearly all actives have a fitted effect of over 35% in size
# Chain of Gonadotropin-releasing hormone receptor (Homo sapiens) (P30968 whole entry, looked up): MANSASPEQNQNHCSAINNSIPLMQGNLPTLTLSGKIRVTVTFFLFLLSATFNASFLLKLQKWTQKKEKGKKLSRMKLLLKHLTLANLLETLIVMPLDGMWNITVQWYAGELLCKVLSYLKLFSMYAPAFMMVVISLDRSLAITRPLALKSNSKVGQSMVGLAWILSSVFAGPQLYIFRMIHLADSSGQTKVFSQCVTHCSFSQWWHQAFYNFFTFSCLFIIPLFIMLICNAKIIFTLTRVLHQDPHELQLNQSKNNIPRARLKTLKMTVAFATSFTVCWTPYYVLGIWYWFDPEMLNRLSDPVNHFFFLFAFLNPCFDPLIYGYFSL
# How it was run: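 HEK293 cells stably expressing human GnRHR were plated 18 h at 37 °C, loaded with calcium dye 1 h at 37 °C, then given compound in agonist mode; fluorescence (Ex/Em 480/540) read kinetically for 3 min at 1 s intervals.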
# [2] = target: KiSS-1 receptor (Homo sapiens) (UniProt Q969F8); experiment: Human kisspeptin (KISS1R) small molecule agonists, calcium flux assay in KISS1R-HEK293 cells (AID 1920064; active means well fitted activation curve with a large enough effect in the repeat runs)
# Chain of KiSS-1 receptor (Homo sapiens) (Q969F8 whole entry, looked up): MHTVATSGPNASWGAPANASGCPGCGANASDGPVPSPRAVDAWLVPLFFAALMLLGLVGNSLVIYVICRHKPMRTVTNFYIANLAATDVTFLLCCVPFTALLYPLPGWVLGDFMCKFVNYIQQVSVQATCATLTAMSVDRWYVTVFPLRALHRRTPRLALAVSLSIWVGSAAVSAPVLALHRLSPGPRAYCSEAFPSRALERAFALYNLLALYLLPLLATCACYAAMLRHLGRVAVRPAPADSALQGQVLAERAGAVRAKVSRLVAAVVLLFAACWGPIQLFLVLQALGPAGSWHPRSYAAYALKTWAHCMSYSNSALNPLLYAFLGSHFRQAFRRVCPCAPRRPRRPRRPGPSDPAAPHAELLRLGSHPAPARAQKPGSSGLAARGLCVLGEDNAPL
# How it was run: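 HEK293 cells stably expressing human KISS1R were plated 18 h at 37 °C, loaded with calcium dye for 1 h at 37 °C, then given compound by pin tool. Fluorescence (Ex/Em 480/540) was read kinetically for 3 min.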
# [3] = G protein-coupled receptor (GPCR) small molecule agonists, calcium flux assay: HEK293 wild type cell line counter screen (AID 1920065)
# How it was run: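 Cells were plated and cultured 18 h at 37 C/5% CO2, then loaded with calcium dye for 1 h at 37 C. Compounds in DMSO were pin-transferred in agonist mode, and fluorescence (Ex/Em 480/540) was read kinetically for 3 min at 1 s intervals.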
# [4] = p53 small molecule agonists, cell-based qHTS assay with human liver microsomes (AID 1963577)
# How it was run: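 Fluorescence of the beta-lactamase reporter in p53RE-bla cells, detected with LiveBLAzer substrate (2 h, room temperature, dark), served as the read-out after 16 h compound exposure at 37 C with human liver microsomes and NADPH, each 0.5 mg/mL final.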
# [5] = p53 small molecule agonists, cell-based qHTS assay with rat liver microsomes (AID 1963578)
# How it was run: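 Cells carrying a p53 response element–beta-lactamase reporter were plated and rested 5 h, then dosed with compound in DMSO plus rat liver microsomes and NADPH, each at 0.5 mg/mL final. After 16 h at 37 C, LiveBLAzer substrate was added for 2 h.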
# [6] = p53 small molecule agonists, cell-based qHTS assay with human liver microsomes: qHTS cell viability counter screen (AID 1963579); further: nearly all actives have a fitted effect of over 45% in size
# How it was run: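 Cytotoxicity counter screen: p53RE-bla, 4,000 cells/well; 5 h settle, 37 C/5% CO2; cpd + HLM 0.5 mg/mL + NADPH 0.5 mg/mL (final); 16 h, 37 C; CellTiter-Glo, 30 min RT, luminescence.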
# [7] = p53 small molecule agonists, cell-based qHTS assay with rat liver microsomes: qHTS cell viability counter screen (AID 1963580); further: nearly all actives have a fitted effect of over 45% in size
# How it was run: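 p53RE-bla HCT-116 cells (4,000/well) rested 5 h at 37 C, then given Tox21 compounds in DMSO with rat liver microsomes (0.5 mg/mL final) plus NADPH (0.5 mg/mL final) for 16 h at 37 C. Viability read by CellTiter-Glo luminescence after 30 min at room temperature.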
# [8] = p53 small molecule agonists, cell-based qHTS assay: qHTS cell viability counter screen (AID 1963581); further: nearly all actives have a fitted effect of over 45% in size
# How it was run: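 p53RE-bla HCT-116 cells were exposed to compounds for 16 h at 37 C; after the beta-lactamase FRET read in the same wells, CellTiter-Glo was added and luminescence (intracellular ATP) read after 30 min at room temperature.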
# [9] = p53 small molecule agonists, cell-based qHTS assay (AID 1963582; active means well fitted activation curve with a large enough effect in the signal ratio in the repeat runs, not every such curve was filed as active; the % refers to the signal ratio)
# How it was run: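 p53RE-bla beta-lactamase reporter cells rested 5 h at 37 C/5% CO2, then received compounds in DMSO by pin transfer and were incubated 16 h at 37 C. LiveBLAzer B/G FRET substrate was loaded for 2 h at room temperature before fluorescence reading.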
# [10] = target: 5-hydroxytryptamine receptor 2A (Homo sapiens) (UniProt P28223); experiment: 5-hydroxytryptamine receptor 2A (HTR2A) small molecule antagonists, cell-based qHTS assay (AID 1963586); further: nearly all actives have a fitted effect of over 45% in size
# Chain of 5-hydroxytryptamine receptor 2A (Homo sapiens) (P28223 whole entry, looked up): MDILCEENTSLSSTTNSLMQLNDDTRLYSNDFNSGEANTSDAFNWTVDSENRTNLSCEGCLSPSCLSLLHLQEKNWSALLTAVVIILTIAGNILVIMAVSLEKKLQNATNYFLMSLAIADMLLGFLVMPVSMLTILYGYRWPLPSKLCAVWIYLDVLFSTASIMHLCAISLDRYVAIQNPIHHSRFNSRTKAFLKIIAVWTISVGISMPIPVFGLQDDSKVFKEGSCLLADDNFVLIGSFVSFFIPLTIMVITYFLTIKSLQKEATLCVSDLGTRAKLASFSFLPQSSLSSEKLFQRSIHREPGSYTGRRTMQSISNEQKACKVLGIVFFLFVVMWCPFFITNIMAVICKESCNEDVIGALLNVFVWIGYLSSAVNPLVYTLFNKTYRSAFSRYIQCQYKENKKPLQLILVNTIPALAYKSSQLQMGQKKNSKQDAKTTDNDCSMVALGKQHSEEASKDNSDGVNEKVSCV
# How it was run: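 Antagonist-mode intracellular calcium assay: DOI (4 nM) added after 5 min compound pre-incubation at room temperature to dye-loaded HTR2A-CHO cells. Fluorescence followed for 3 min, sampled every second.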
# [11] = target: 5-hydroxytryptamine receptor 2A (Homo sapiens) (UniProt P28223); experiment: 5-hydroxytryptamine receptor 2A (HTR2A) small molecule agonists, cell-based qHTS assay (AID 1963587); further: nearly all actives have a fitted effect of over 30% in size
# How it was run: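 HTR2A-CHO cells, plated 18 h at 37 C/5% CO2, dye-loaded 1 h at 37 C; compounds in DMSO added by pin tool (agonist mode). Intracellular calcium flux read as kinetic fluorescence on FDSS over 2 min at 1 s intervals.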
# [12] = target: Muscarinic acetylcholine receptor M1 (Homo sapiens) (UniProt P11229); experiment: Cholinergic receptor muscarinic 1 (CHRM1) small molecule antagonists, cell-based qHTS assay (AID 1963588); further: nearly all actives have a fitted effect of over 40% in size
# Chain of Muscarinic acetylcholine receptor M1 (Homo sapiens) (P11229 whole entry, looked up): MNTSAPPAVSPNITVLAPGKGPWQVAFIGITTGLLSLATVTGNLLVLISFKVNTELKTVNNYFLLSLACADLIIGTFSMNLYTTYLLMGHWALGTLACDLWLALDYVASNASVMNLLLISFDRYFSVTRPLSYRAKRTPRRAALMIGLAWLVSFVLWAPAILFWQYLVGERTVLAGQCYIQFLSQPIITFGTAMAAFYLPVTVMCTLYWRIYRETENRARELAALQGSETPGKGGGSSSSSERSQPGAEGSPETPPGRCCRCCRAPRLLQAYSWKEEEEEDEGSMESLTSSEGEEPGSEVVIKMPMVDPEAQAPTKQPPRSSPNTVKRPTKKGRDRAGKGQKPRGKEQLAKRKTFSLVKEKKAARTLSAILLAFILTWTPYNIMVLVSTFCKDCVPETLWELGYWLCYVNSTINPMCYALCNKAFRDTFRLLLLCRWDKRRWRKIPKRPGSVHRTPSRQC
# How it was run: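 CHRM1-CHO calcium-flux assay, antagonist mode. Cells were seeded 18 h, dye-loaded 1 h at 37 C and given compound for 5 min at RT, then acetylcholine was added at 50nM. FDSS fluorescence was read 3 min; 15 concentrations, three runs.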
# [13] = target: Muscarinic acetylcholine receptor M1 (Homo sapiens) (UniProt P11229); experiment: Cholinergic receptor muscarinic 1 (CHRM1) small molecule agonists, cell-based qHTS assay (AID 1963589); further: nearly all actives have a fitted effect of over 35% in size
# How it was run: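 CHO cells stably expressing human CHRM1, seeded 18 h at 37 C/5% CO2, dye-loaded 1 h at 37 C, then given compound in agonist mode; intracellular calcium fluorescence read kinetically at 1 s intervals. Fifteen concentrations, three independent runs.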
# [14] = target: Beta-2 adrenergic receptor (Homo sapiens) (UniProt P07550); experiment: Adrenergic beta2 receptor (ADRB2) small molecule antagonists, cell-based qHTS assay (AID 1963592); further: series mostly up to about 92 µM; nearly all actives have a fitted effect of over 50% in size
# Chain of Beta-2 adrenergic receptor (Homo sapiens) (P07550 whole entry, looked up): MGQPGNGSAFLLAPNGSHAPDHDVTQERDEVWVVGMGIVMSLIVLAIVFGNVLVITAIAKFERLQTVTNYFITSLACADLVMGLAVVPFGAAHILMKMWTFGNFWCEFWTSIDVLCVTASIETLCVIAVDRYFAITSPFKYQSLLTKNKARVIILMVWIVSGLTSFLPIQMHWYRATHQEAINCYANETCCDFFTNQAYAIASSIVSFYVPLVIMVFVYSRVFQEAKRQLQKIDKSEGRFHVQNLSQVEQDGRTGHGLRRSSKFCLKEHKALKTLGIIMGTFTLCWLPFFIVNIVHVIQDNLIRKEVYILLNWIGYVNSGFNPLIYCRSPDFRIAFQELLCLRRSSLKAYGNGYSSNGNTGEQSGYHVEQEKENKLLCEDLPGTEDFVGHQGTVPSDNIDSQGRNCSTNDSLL
# How it was run: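 Cells (CHO, stable ADRB2 overexpression) incubated 18-20hr at 37C; compounds added from DMSO; agonist mix (1nM isoproterenol, 100uM IBMX, 25uM Ro-20-1724) added; 0.5hr RT; d2-cAMP and anti-cAMP-cryptate added; 1hr RT; 665/615 nm read.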
# [15] = target: D(2) dopamine receptor (Homo sapiens) (UniProt P14416); experiment: Dopamine D2 receptor (DRD2) small molecule agonists, cell-based qHTS assay (AID 1963594); further: nearly all actives have a fitted effect of over 35% in size
# Chain of D(2) dopamine receptor (Homo sapiens) (P14416 whole entry, looked up): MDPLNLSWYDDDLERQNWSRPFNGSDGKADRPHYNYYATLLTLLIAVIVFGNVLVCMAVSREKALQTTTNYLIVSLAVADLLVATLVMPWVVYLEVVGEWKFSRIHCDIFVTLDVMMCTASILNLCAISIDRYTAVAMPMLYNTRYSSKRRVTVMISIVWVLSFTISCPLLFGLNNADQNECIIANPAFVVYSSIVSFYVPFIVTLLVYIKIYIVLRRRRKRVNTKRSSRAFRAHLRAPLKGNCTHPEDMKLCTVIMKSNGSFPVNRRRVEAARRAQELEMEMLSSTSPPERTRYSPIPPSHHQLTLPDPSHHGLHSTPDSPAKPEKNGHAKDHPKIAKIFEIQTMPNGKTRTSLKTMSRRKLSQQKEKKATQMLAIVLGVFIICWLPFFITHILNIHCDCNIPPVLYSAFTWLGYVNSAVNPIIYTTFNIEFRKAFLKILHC
# How it was run: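 HEK293 cells stably expressing DRD2 were cultured 24 h at 37 C, then given Ro20-1724 (0.1 mM final) and compounds for 10 min at room temperature. NKH477 (200nM) was then added for 30 min. cAMP was read by HTRF.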
# [16] = target: D(2) dopamine receptor (Homo sapiens) (UniProt P14416); experiment: Dopamine D2 receptor (DRD2) small molecule antagonists, cell-based qHTS assay (AID 1963595; active means well fitted inhibition curve with a large enough effect in the signal ratio in the repeat runs, with a control signal flat; the % refers to the signal ratio)
# How it was run: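 HTRF cAMP read-out at 665 and 620 nm emission (340 nm excitation). Antagonist mode: compounds were tested against 12 nM quinpirole in DRD2-HEK293 cells, with 200 nM NKH477 raising cAMP and 0.1 mM Ro20-1724 blocking its breakdown.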
# [17] = cAMP Responsive Elements (CRE) small molecule agonists, cell-based qHTS assay (AID 1963590)
# How it was run: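 CRE-bla HEK 293T cells in DMEM with 10% dialyzed FBS, NEAA, pyruvate and 25 mM HEPES were plated 18 h at 37 C/5% CO2, then exposed to compounds in DMSO for 3 h before LiveBLAzer B/G FRET substrate addition.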
# [18] = cAMP Responsive Elements (CRE) small molecule antagonists, cell-based qHTS assay (AID 1963591; active means well fitted inhibition curve with a large enough effect in the signal ratio in the repeat runs, not every such curve was filed as active; the % refers to the signal ratio)
# How it was run: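 CRE-bla HEK293T cells were plated 18 h at 37 °C/5% CO2, pinned with compound in DMSO, then stimulated with NKH477 at 0.25 uM final for 3 h. LiveBLAzer B/G FRET substrate was added and plates incubated 2 h at room temperature.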
# [19] = target: Beta-2 adrenergic receptor (Homo sapiens) (UniProt P07550); experiment: Adrenergic beta2 receptor (ADRB2) small molecule agonists, cell-based qHTS assay (AID 1963593);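 further: CHO cells stably overexpressing human ADRB2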
# How it was run: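 CHO cells stably over-expressing ADRB2 were plated overnight at 37C, then dosed with compounds plus a stimulation mix containing 100uM IBMX and 25uM Ro-20-1724 for 0.5hr at room temperature. cAMP was measured by HTRF competition, 1hr.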
# [20] = Nuclear factor erythroid 2-related factor 2/antioxidant responsive element (Nrf2/ARE) small molecule agonists: luciferase reporter gene qHTS assay in human keratinocytes (AID 1919969); further: nearly all actives have a fitted effect of over 35% in size; further: potency means the concentration at half of the fitted maximal effect
SMILES,Potency [1],outcome [2],outcome [3],Potency [4],Potency [5],Potency [6],Potency [7],Potency [8],Potency [9],Potency [10],Potency [11],Potency [12],Potency [13],Potency [14],Potency [15],Potency [16],Potency [17],Potency [18],Potency [19],Potency [20]
O=C(C1CCCCC1)N1CC(=O)N2CCCc3ccccc3C2C1 (stereo unspecified),inactive,inactive,inactive,inactive,inactive,inactive,inactive,inactive,inactive,inactive,inactive,inactive,inactive,inactive,inactive,inactive,,,,
Cc1ccc(S(=O)(=O)NC(=O)NN2CC3CCCC3C2)cc1 (stereo unspecified),inactive,,inactive,inactive,inactive,inactive,inactive,,inactive,,,,,inactive,inactive,inactive,inactive,inactive,inactive,
CCOc1nc(F)cc2nc(S(=O)(=O)Nc3c(Cl)cccc3C(=O)OC)nn12,inactive,inactive,inactive,,inactive,inactive,,inactive,inactive,inactive,inactive,inactive,inactive,inactive,inactive,inactive,,inactive,,inactive
COC(=O)C(c1ccccc1Cl)N1CCc2sccc2C1 (stereo unspecified),inactive,inactive,inactive,,inactive,inactive,inactive,inactive,inactive,,,,,inactive,inactive,inactive,,,inactive,inactive
C=CCn1c(=O)n([C@@H]2O[C@H](CO)[C@@H](O)[C@H]2O)c2nc(N)[nH]c(=O)c21,inactive,inactive,inactive,,inactive,,inactive,inactive,inactive,inactive,inactive,inactive,inactive,inactive,inactive,inactive,,inactive,,inactive
C[C@H]1C[C@H]2[C@@H]3CCC4=CC(=O)C=C[C@]4(C)[C@@]3(F)[C@@H](O)C[C@]2(C)[C@@]1(O)C(=O)COP(=O)(O)O,inactive,inactive,inactive,inactive,inactive,inactive,inactive,inactive,inactive,,,,,inactive,inactive,inactive,inactive,inactive,inactive,
OC1(c2ccccc2)CCNCC1,inactive,inactive,inactive,inactive,,inactive,inactive,inactive,inactive,inactive,inactive,inactive,inactive,inactive,,inactive,inactive,,inactive,
CCCCNc1ccc(C(=O)OCCN(C)C)cc1,inactive,,inactive,inactive,inactive,inactive,inactive,inactive,inactive,,,,,inactive,inactive,inactive,inactive,inactive,inactive,inactive
O=P(O)(O)C(O)(Cc1cccnc1)P(=O)(O)O,,inactive,inactive,inactive,inactive,inactive,inactive,inactive,inactive,,,,,,inactive,inactive,inactive,inactive,,inactive
CCn1ccnc1CC1COc2ccccc2O1 (stereo unspecified),inactive,,inactive,inactive,inactive,inactive,inactive,inactive,inactive,inactive,inactive,,inactive,inactive,,inactive,inactive,inactive,,inactive
SC1CCCCC1,inactive,inactive,,inactive,inactive,inactive,inactive,,,inactive,inactive,inactive,inactive,inactive,inactive,inactive,inactive,inactive,,inactive
Cc1ccnc2ccccc12,,inactive,inactive,inactive,inactive,,inactive,inactive,inactive,inactive,inactive,inactive,inactive,inactive,inactive,inactive,inactive,inactive,inactive,68.4 µM (active)
CC(C)(O)CCc1ccccc1,inactive,inactive,,inactive,inactive,inactive,inactive,inactive,,inactive,inactive,,inactive,inactive,inactive,inactive,inactive,,inactive,inactive
C[C@@H]1C[C@H]2[C@@H]3CCC4=CC(=O)C=C[C@]4(C)[C@@]3(F)[C@@H](O)C[C@]2(C)[C@H]1C(=O)CO,inactive,inactive,,inactive,inactive,,inactive,inactive,inactive,,,,,,,inactive,inactive,inactive,inactive,inactive
